CBFb-RUNX1 inh = CBF-beta/RUNX1 interaction disruption; AID 1477; Potency, µM (highest dose often 59.8 µM), most hits filed as inhibitors; AlphaScreen CBFb-His/RUNX1-biotin binding, biochemical; 230,000 tested, under 10 active; Q01196+Q13951
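Room-temperature protein-protein interaction test with 30 nM each of His-tagged CBF-beta and biotinylated RUNX1, 15 min with compound, then 90 min with nickel plus streptavidin beads. Signal read in AlphaScreen mode.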
HttQ103 aggreg = mutant huntingtin aggregation inhibition; PC12 HttQ103-GFP aggregates, Acumen cytometry, 40 h; Potency, µM (doses to about 46.1 µM), actives largely listed as inhibitors; 220,000 tested, 1.1% active; note: nearly all actives have a fitted effect of over 60% in size
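Using laser scanning cytometry, GFP-positive aggregates were counted after lysis of PC12 cells induced with 100 nM tebufenozide to express HTT exon 1 Q103–GFP. Compounds were tested in titration.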
KDM4E inh = blocks human JMJD2E demethylase activity | 230,000 tested, 1.6% active | JMJD2E catalytic domain, FDH-coupled NADH fluorescence (FDH is formaldehyde dehydrogenase) | Potency, µM (series often up to 57.1 µM), most hits filed as inhibitors; active = well fitted inhibition curve with a large enough effect, not every such curve was filed as active; inconclusive = small, poorly fitted or top-dose-only effect, or another doubt; inactive = no such curve, though single readings can be large or run the other way; note: nearly all actives have a fitted effect of over 50% in size
Target sequence (B2RXH2 1-337 limits assumed): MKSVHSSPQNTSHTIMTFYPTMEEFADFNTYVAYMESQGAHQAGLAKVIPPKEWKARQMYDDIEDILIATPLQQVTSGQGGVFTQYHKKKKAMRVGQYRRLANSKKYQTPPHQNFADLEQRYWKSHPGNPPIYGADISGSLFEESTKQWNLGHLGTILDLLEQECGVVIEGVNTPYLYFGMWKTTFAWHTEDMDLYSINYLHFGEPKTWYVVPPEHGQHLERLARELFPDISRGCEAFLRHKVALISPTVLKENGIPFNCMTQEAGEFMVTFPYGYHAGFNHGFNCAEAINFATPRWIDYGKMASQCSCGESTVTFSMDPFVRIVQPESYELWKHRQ
HTT ATP protect = protects HTT-Q103 PC12 cells, measured by ATP; Potency, µM (doses to about 56.4 µM), most hits filed as activators; 230,000 tested, 0.14% active; PC12 HTT-Q103 induced, cytoprotection, ATP luminescence, 40 h; note: nearly all actives have a fitted effect of over 45% in size
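Stable PC12 Q103-GFP cells in serum-supplemented, phenol red-free DMEM; induction by tebufenozide at 100 nM final; compound dose series; cell viability quantified luminescently from ATP.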
HPGD block = blocks human HPGD enzyme activity; purified HPGD, NADH fluorescence kinetic, PGE2 substrate; Potency, µM, most hits filed as inhibitors; 150,000 tested, 4.3% active; active = well fitted inhibition curve with a large enough effect, not every such curve was filed as active; inconclusive = small, poorly fitted or top-dose-only effect, or another doubt; inactive = no such curve, though single readings can be large or run the other way
Target sequence (P15428 whole entry, looked up): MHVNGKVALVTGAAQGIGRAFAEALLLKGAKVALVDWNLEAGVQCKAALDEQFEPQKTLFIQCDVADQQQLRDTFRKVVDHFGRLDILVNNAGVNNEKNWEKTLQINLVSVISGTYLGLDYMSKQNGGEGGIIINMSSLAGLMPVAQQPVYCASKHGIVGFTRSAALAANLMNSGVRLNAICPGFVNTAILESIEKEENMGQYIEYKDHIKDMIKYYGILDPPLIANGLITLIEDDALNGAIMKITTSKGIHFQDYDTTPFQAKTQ
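20 nM HPGD preincubated 15 min at room temperature with compound in 50 mM Tris-HCl pH 8, 0.01% Tween 20. Started with 1 mM NAD+ and 30 uM prostaglandin E2; NADH fluorescence (360/450 nm) read 5 times over 30-s intervals, last minus first.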
ALDH1A1 inh = inhibitors of human aldehyde dehydrogenase 1A1; Purified ALDH1A1, NADH fluorescence, propionaldehyde substrate; P00352; Potency, µM (highest dose often 75.3 µM), most hits filed as inhibitors; 220,000 tested, 7.3% active; active = well fitted inhibition curve with a large enough effect, not every such curve was filed as active; inconclusive = small, poorly fitted or top-dose-only effect, or another doubt; inactive = no such curve, though single readings can be large or run the other way
Each line names hits and unclear results; the compound was inactive in the other large screens. Rows were chosen to be rich in hits. Some 9.8% of all compounds tested hit in one or more screens of this group. Unless noted, calls come from the whole dose curve; as a rule, active = well fitted curve in the direction sought with a large enough effect; inconclusive = small, poorly fitted or top-dose-only effect, or another doubt; inactive = no such curve, though single readings can be large; an effect the other way counts as inactive or inconclusive.

CCC(CO)Nc1ccc(-c2nn(C)c(=O)c3ccccc23)cc1[N+](=O)[O-] (configuration not stated)	ALDH1A1 inh 1.4µM (no result: HPGD block)
Cc1ccc(-c2nnc(Cc3ccc([N+](=O)[O-])cc3)o2)cc1	ALDH1A1 inh inconclusive (no result: HPGD block)
CCN1C(=O)/C(=C\c2cn(-c3ccccc3)nc2-c2cccnc2)SC1=S	none (no result: HPGD block)
Fc1ccc(NC(=S)Nc2cccc3cnccc23)cc1	HttQ103 aggreg inconclusive, ALDH1A1 inh 7.9µM (no result: HPGD block)
O=C1c2ccccc2C(=O)C1C1=Nc2ccccc2NC(c2ccccc2)C1 (configuration not stated)	ALDH1A1 inh inconclusive (no result: HPGD block)
CCOC(=O)N1CCN(c2cc(NCCC(=O)O)c3c4c(onc24)-c2ccccc2C3=O)CC1	CBFb-RUNX1 inh inconclusive, ALDH1A1 inh 14µM
CC(C)(C)NC(=O)CSc1nc2ccc(NC(=O)CSc3nnnn3Cc3ccccc3)cc2s1	HttQ103 aggreg inconclusive, HPGD block 8.9µM, ALDH1A1 inh 4µM
Cc1c(N(C(=O)c2ccccn2)C2(C(=O)NC3CCCCC3)CCCCC2)c(=O)n(-c2ccccc2)n1C	none (no result: HPGD block)
CC1CCCN(CCCNC(=O)CCn2nc(-c3ccccc3)ccc2=O)C1 (configuration not stated)	HttQ103 aggreg inconclusive, KDM4E inh inconclusive, ALDH1A1 inh 22µM
Cc1ccccc1C(=O)NC(=S)Nc1ccc(S(=O)(=O)N(C)c2ccccc2)cc1	HttQ103 aggreg inconclusive, ALDH1A1 inh 18µM
COc1ccc(CCNC(=O)c2cc(-c3ccccc3O)n[nH]2)cc1OC	HPGD block 28µM
Cc1noc(NC(=O)c2ccccc2C(F)(F)F)c1C#N	none (no result: HPGD block)
Clc1ccc(Cl)c(Nc2ccnc(SCc3ccccc3)n2)c1	none (no result: CBFb-RUNX1 inh, HttQ103 aggreg, KDM4E inh)
Cc1cccc(-n2cnc3cc(C(=O)N4CCc5ccccc54)ccc32)c1	HPGD block 22µM, ALDH1A1 inh inconclusive
COc1cccc(/C=N/NC(=O)CNC(=O)c2ccco2)c1O	KDM4E inh 14µM (no result: HPGD block, ALDH1A1 inh)
O=C1OC(NCc2cccnc2)(c2ccc(Cl)cc2)c2ccccc21 (configuration not stated)	none (no result: HPGD block)
Cc1ccc(NCCC(=O)c2cccs2)cc1	ALDH1A1 inh 0.891µM (no result: HTT ATP protect, HPGD block)
CCOC(=O)c1sc(N)nc1-c1ccccc1	ALDH1A1 inh inconclusive
COc1ccc2c(c1)O[C@H](c1ccc3c(c1)OCO3)[C@@H](OC(=O)NCCc1ccc(OC)c(OC)c1)C2=O	none (no result: HttQ103 aggreg)
CN(C)c1ccc(NC(=O)CSc2nc3ccccc3c(=O)n2C2CCCCC2)cc1	CBFb-RUNX1 inh inconclusive, ALDH1A1 inh 7.1µM
CC1(C)CC[C@]2(C(=O)O)CC[C@@]3(C)C(=CCC4[C@@]5(C)CCC(O)[C@@](C)(CO)C5CC[C@@]43C)C2C1 (some centres not stated)	none (no result: CBFb-RUNX1 inh, HttQ103 aggreg, HTT ATP protect)
CCCN(CCC)Cc1cc(=O)oc2cc3c(cc12)CCC3	none (no result: HPGD block, ALDH1A1 inh)
CC(=O)Nc1cccc(NC(=O)C(=O)c2cn(CC(=O)N3CCCCC3)c3ccccc23)c1	ALDH1A1 inh inconclusive (no result: HPGD block)
Cc1c(NC(=O)c2cc(-c3ccccc3O)on2)c(=O)n(-c2ccccc2)n1C	none (no result: HPGD block, ALDH1A1 inh)
Cc1cc([N+](=O)[O-])nn1CC(=O)Nc1sc2c(c1C(N)=O)CCCC2	ALDH1A1 inh inconclusive (no result: HPGD block)
Clc1ccc(-c2nn3c(C4COc5ccccc5O4)nnc3s2)cc1 (configuration not stated)	HPGD block 13µM, ALDH1A1 inh 7.9µM
CCOc1ccc(C(=O)CCN2CCCCCC2)cc1	HttQ103 aggreg inconclusive, ALDH1A1 inh 0.063µM
CCOc1ccc(/C(C)=N/N2C(=O)C(CC(=O)Nc3ccc(OC)cc3[N+](=O)[O-])SC2=Nc2cccc(C)c2C)cc1 (configuration not stated)	HPGD block inconclusive, ALDH1A1 inh 14µM (no result: HTT ATP protect)
COc1ccccc1N1C(=O)C(Cl)=C(Nc2ccccc2O)C1=O	KDM4E inh inconclusive, HTT ATP protect inconclusive, ALDH1A1 inh 13µM (no result: HPGD block)
COc1ccc(C2C(C(=O)O)CCC(=O)N2c2ccc(OC)cc2)cc1 (configuration not stated)	none
CCCN(CCC)S(=O)(=O)c1ccc(C(=O)N2CCC(=O)c3ccccc32)cc1	ALDH1A1 inh 18µM
CC1C/C(=N\NC(=S)NCc2ccccc2)CC(C)(C)C1 (configuration not stated)	ALDH1A1 inh 25µM
Cc1ccc2c(C)cc(=S)[nH]c2c1	none (no result: HPGD block)
CC1=C(C2=C(C)C(C(C)C)C3=C(C(=O)C(O)C3O)C2O)C(O)C2=C(C(O)C(O)C2=O)C1C(C)C (configuration not stated)	none (no result: HttQ103 aggreg)
COc1ccccc1-c1cc(C(=O)N/N=C/C=C/c2ccccc2[N+](=O)[O-])c2ccccc2n1	none
Cc1cc(C(=O)CCl)c(C)n1-c1cccc(S(=O)(=O)N2CCOCC2)c1	HttQ103 aggreg inconclusive, ALDH1A1 inh 0.18µM (no result: HPGD block)
O=C(/C=C/NNC(=O)c1ccccc1)c1ccccc1	KDM4E inh inconclusive
CCOc1ccc(C(CC(=O)O)NC(=O)COc2ccccc2OC)cc1OC (configuration not stated)	none (no result: HPGD block)
O=C(Nc1ccc(Oc2ccc(NC(=O)C3CCCO3)cc2)cc1)C1CCCO1 (configuration not stated)	HPGD block 1.41µM, ALDH1A1 inh inconclusive
CCOC(=O)c1c(NC(=O)CSc2nc3c(c(=O)n(C)c(=O)n3C)n2C(C)C)sc(C)c1C	none
CCOC(=O)CSc1nc2ccc(N)cc2s1	HPGD block inconclusive, ALDH1A1 inh 20µM
Cn1c(-c2ccccc2)c(/C=N/NC(=O)c2ccc(O)cc2)c2ccccc21	KDM4E inh inconclusive (no result: HPGD block)
CCCS(=O)(=O)c1nc(S(=O)(=O)c2ccc(C)cc2)c(N2CCCC2)s1	ALDH1A1 inh 7.9µM
O=C(O)c1ccccc1C(=O)NC1CCCCNC1=O (configuration not stated)	ALDH1A1 inh inconclusive (no result: HPGD block)
CCOCc1nnc(NC(=O)c2cc(Cl)ccc2OC)s1	KDM4E inh inconclusive, HPGD block 14µM, ALDH1A1 inh inconclusive
COC(=O)C1=CN(c2cccc(C)c2)C=C(C(=O)OC)C1c1cc(OC)c(O)c([N+](=O)[O-])c1	CBFb-RUNX1 inh inconclusive, HPGD block 16µM
CCOCCCNC(=O)C(c1ccc(OC)cc1)N(Cc1ccc2c(c1)OCO2)C(=O)c1ccccc1O (configuration not stated)	ALDH1A1 inh 2µM (no result: HPGD block)
O=C1/C(=C/c2ccco2)CCc2ccccc21	HTT ATP protect inconclusive, ALDH1A1 inh 28µM
CC(NC(=O)COC(=O)C1CSC2(C)CCC(=O)N12)C12CC3CC(CC(C3)C1)C2 (configuration not stated)	ALDH1A1 inh 4.5µM (no result: HPGD block)
O=C(/C=C/c1ccccc1Cl)N(Cc1ccc(Cl)cc1)C1CCS(=O)(=O)C1 (configuration not stated)	none
COc1ccc(Cc2nn3c(-c4ccccc4OC)nnc3s2)cc1	HttQ103 aggreg inconclusive, HPGD block 28µM, ALDH1A1 inh 11µM
Cc1ccc(O)c(-c2cc(C(=O)Nc3ccc(S(=O)(=O)N4CC(C)OC(C)C4)cc3)[nH]n2)c1 (configuration not stated)	HPGD block 12.6µM
COc1ccc(C(=O)N/C(=C\c2ccco2)C(=O)NCCCn2ccnc2)cc1	none

Source: PubChem (National Center for Advancing Translational Sciences (NCATS))
